This passage reports Potency and activation results from PubChem BioAssay (Tox21).

The source made the active and inactive calls. Entries that show only a call come without a potency. Calls come from the whole dose curve.
Potency is the fitted concentration of half-maximal effect.

The experiment in a line: G protein-coupled receptor (GPCR) small molecule agonists, calcium flux assay: HEK293 wild type cell line counter screen (AID 1920065). Particulars: HEK293 WT calcium flux, fluorescence, agonist mode; series mostly up to 57.6 µM. The source says:
U.S. Tox21 Program National Center for Advancing Translational Sciences [NCATS] Division of Preclinical Innovation [DPI] U.S. Environmental Protection Agency [EPA] National Institutes of Environmental Health Sciences [NIEHS] National Toxicology Program [NTP] U.S. Food and Drug Administration [FDA] Assay overview: The increased intracellular calcium release that occurred upon G protein-coupled receptor (GPCR) activation led to the frequent use of calcium flux assays to detect GPCR activation. For the purpose of studying and screening compounds that may activate GPCR, receptor-overexpressing models were typically generated using Hek293 wild-type (WT) cells. In order to eliminate the compounds that may have induced calcium release for non-specific activation, a counter-assay utilizing calcium flux on Hek293 WT cells was performed. The data were formulated in order to serve as a control for any calcium flux detection utilizing Hek293 cells with either GPCR overexpression or gene modification. The procurement of Hek293 WT cells from ATCC. Fluorescence intensity can be utilized to determine the activation of the compound in a calcium flux assay. As a counter control, this cell line was utilized to screen the Tox21 10K compound library.
Assay Protocol Summary: Hek293 cells were dispensed at 1500cells/4uL/well in 1536-well black wall/clear bottom plates using a multidrop dispenser. After the assay plates were incubated at a 37 C/5% CO2 incubator for 18 hours, 4 uL of Calcium Dye Solution was added to each well. The plates were incubated at 37 C for 1 hour. For agonist mode, 23 nL of compounds dissolved in DMSO, positive control (ATP) or DMSO only was transferred to the assay plate by a pin tool station. The fluorescence intensity in the plates was measured using FDSS 7000EX kinetic plate reader with a filter set of Ex/Em=480/540 for 3 min at 1 sec intervals. Each test compound was measured at 15 concentrations and in triplicates.
In general terms: Calcium flux is commonly read through the fluorescence of an indicator in the cells.
Regarding `CCOC(=O)OC1=C(c2cc(C)ccc2C)C(=O)NC12CCC(OC)CC2` (stereo not given), the Potency result is “inactive”.

For `Cc1cc(C)c(C2=C(OC(=O)CC(C)(C)C)C3(CCCC3)OC2=O)c(C)c1`, the Potency result is “inactive”.

As for `N#CNC#N`, the Potency result is “inactive”.

Take `Nc1c(Cl)c(F)nc(OCC(=O)O)c1Cl`: the Potency entry is “inactive”.

Turning to `CC(CC(C#N)(c1ccccc1)c1ccccc1)N(C)C` (stereo not given), the Potency result is “inactive”.

Regarding `O=C=Nc1ccc(Cl)cc1`, the Potency entry was “inactive”.

As for `CCCCP(CCCC)CCCC`, the Potency entry is “inactive”.

Regarding `CCNc1nc(Cl)nc(NC(C)(C)C)n1`, the Potency result was “inactive”.

With `CCOP(=S)(OCC)SCSP(=S)(OCC)OCC`, the Potency result is “inactive”.

In the case of `COP(=O)(OC)OC(Br)C(Cl)(Cl)Br` (stereo not given), the Potency entry is “inactive”.

`O=c1[nH]c2ccccc2o1`: the Potency entry was “inactive”.

For `COc1ncc(F)c2nc(S(=O)(=O)Nc3c(F)cccc3F)nn12`, the Potency entry was “inactive”.

As to `CC(=O)[O-].CC(=O)[O-].CC(=O)[O-].[Sb+3]`, the activation is -0.454% [at 2.04 µM] (inactive).

Consider `CN(C)[C@@H]1C(=O)C(C(N)=O)=C(O)[C@@]2(O)C(=O)C3=C(O)c4c(O)ccc(Cl)c4[C@@](C)(O)[C@H]3C[C@@H]12`, for which the Potency result is “inactive”.

Take `C[C@]12CC[C@H](O)C[C@H]1CC[C@@H]1[C@@H]2C[C@@H](O)[C@]2(C)[C@@H](C3=CC(=O)OC3)CC[C@]12O`: the Potency result is “inactive”.

Regarding `O=[N+]([O-])c1ccc(Oc2ccc(C(F)(F)F)cc2[N+](=O)[O-])cc1`, the Potency result was “inactive”.

Consider `CN(C)c1ccc(N)cc1`, for which the Potency entry is “inactive”.

Regarding `CCC1(c2ccccc2)C(=O)N(COC)C(=O)N(COC)C1=O`, the Potency result is “inactive”.

For the compound `Brc1ccccc1`, the Potency entry was “inactive”.

Consider `CCc1cc(OC)c(C[C@H](C)N)cc1OC`, for which the Potency result was “inactive”.

As for `CCOC(=O)N(C)C(=O)CSP(=S)(OCC)OCC`, the Potency result is “inactive”.

Regarding `O=C(O)CC(Cl)C(=O)O` (stereo not given), the Potency result was “inactive”.

`CCCSP(=S)(OCC)Oc1ccc(Cl)cc1Cl` (stereo not given): the Potency result was “inactive”.

Take `Cc1ccc(N(SC(F)(Cl)Cl)S(=O)(=O)N(C)C)cc1`: the Potency is 38.9 µM (active).

With `CCCC[N+](CCCC)(CCCC)CCCC`, the Potency entry was “inactive”.

Consider `C=CCC1=C(C)C(OC(=O)C2C(C=C(C)C)C2(C)C)CC1=O` (stereo not given), for which the Potency entry is “inactive”.

Take `O=C(Nc1ccccc1)Nc1ccnc(Cl)c1`: the Potency result was “inactive”.

On to `CC(C)c1c(CN(C)C(C)Cc2ccccc2)n(C)n(-c2ccccc2)c1=O` (stereo not given), for which the Potency result is “inactive”.

Regarding `O=C(CCCCl)c1ccc(F)cc1`, the Potency result was “inactive”.

Consider `CC(C)(c1ccc(O)c(-c2ccccc2)c1)c1ccc(O)c(-c2ccccc2)c1`, for which the Potency result is “inactive”.

In the case of `CCCCCCCCCCCCCCC(Br)C(=O)O` (stereo not given), the Potency result is “inactive”.

Regarding `O=C(NC(O)C(Cl)(Cl)Cl)NC(O)C(Cl)(Cl)Cl` (stereo not given), the Potency result was “inactive”.

With `COc1ccc2c(c1OC)C(=O)O[C@H]2[C@@H]1c2cc3c(cc2CCN1C)OCO3`, the Potency result is “inactive”.

As for `CO/C=C(/C(=O)OC)c1ccccc1Oc1cc(Oc2ccccc2C#N)ncn1`, the Potency entry was “inactive”.

`O=C1NCN(c2ccccc2)C12CCN(CC1COc3ccccc3O1)CC2` (stereo not given): the Potency result was “inactive”.

For the compound `CC1(C)CN=C(NN=C(/C=C/c2ccc(C(F)(F)F)cc2)/C=C/c2ccc(C(F)(F)F)cc2)NC1`, the Potency result was “inactive”.

For the compound `COc1ccc(-c2ccccc2)cc1NNC(=O)OC(C)C`, the Potency entry is “inactive”.

On to `CCNP(=S)(OC)O/C(C)=C/C(=O)OC(C)C` (stereo not given), for which the Potency result is “inactive”.

Take `O=C(Oc1ccc(Br)cc1)N1CCN2CCC1CC2`: the Potency entry is “inactive”.

For `O=C1C(=O)c2cccc3cccc1c23`, the Potency entry is “inactive”.
